Screens as filed in PubChem.
Sampled rows, rich in hits. Any-hit rate of the full collection: about 1.8%.
PME-1 primary – PME-1 (human) inhibition; AID 2130; 320,000 compounds, 0.53% hits; recombinant PME-1, FP-Rh probe fluorescence polarization; Q9Y570; inhibition, % at 5.9 µM;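 active means inhibition above the campaign mean of all compounds plus 3 SD, cut at about 26% in these data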;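 further: competitive labeling of PME-1 active site by serine hydrolase directed probe; 0% = PME-1 with DMSO and 100% = wells lacking PME-1 enzyme; inhibitors block probe labeling so polarization falls and inhibition rises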
PP1 counter – counter-screen for PP5 inhibitors: inhibitors of human PP1-alpha | 320,000 compounds, 0.9% hits | purified PP1alpha, OMFP fluorescence | AID 2235 | P62136 | inhibition, % at 6.7 µM;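 active means inhibition above the mean inhibition of all tested compounds plus 3 SD, computed separately for each screening campaign, cut at about 15% in these data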
Target sequence (P62136 whole entry, looked up): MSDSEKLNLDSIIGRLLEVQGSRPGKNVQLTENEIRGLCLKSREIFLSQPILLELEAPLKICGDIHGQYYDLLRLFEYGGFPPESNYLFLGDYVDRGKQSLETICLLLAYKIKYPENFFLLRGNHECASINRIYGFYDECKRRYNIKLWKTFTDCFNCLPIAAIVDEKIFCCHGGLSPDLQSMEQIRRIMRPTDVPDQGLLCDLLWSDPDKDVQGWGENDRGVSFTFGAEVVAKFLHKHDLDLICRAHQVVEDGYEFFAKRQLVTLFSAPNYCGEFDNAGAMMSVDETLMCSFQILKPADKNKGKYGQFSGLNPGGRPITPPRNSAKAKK
LYPLA2 inh – blocks human lysophospholipase 2, a PME1 counter-screen | O95372 | recombinant LYPLA2, FP-Rh probe fluorescence polarization | inhibition, % at 5.9 µM | 320,000 compounds, 0.38% hits | AID 2177;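 active means inhibition above the screen-wide mean plus 3 SD, limit set per campaign, cut at about 26% in these data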;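 further: 0% = LYPLA2 with DMSO and 100% = wells lacking LYPLA2 enzyme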
Target sequence (O95372 whole entry, looked up): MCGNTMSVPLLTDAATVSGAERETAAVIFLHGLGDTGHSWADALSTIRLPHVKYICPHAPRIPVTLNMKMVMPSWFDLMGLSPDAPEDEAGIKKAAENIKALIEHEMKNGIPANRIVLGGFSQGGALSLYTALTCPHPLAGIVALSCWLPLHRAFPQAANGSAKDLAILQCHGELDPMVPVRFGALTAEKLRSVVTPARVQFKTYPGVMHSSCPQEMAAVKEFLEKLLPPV
Fam108B counter – blocks mouse Fam108B hydrolase in RBBP9 counter-screen; inhibition, % at 9.51 µM; recombinant Fam108B, FP-Rh probe fluorescence polarization; 300,000 compounds, 0.33% hits;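 active means inhibition above the screen mean inhibition plus 3 SD, computed separately per campaign, cut at about 18% in these data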;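 further: inhibitors lower polarization as less probe binds the enzyme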
PP5 inh – PP5 (human) phosphatase inhibition | P53041 | purified PP5c, OMFP substrate fluorescence | inhibition, % at 6.7 µM | 320,000 compounds, 0.18% hits;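 active means inhibition above the campaign's mean inhibition across all tested compounds plus 3 SD, cut at about 9.5% in these data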;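 further: 0% = DMSO only and 100% = 100 µM cantharidin control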
LYPLA1 counter – counter-screen for PME1 inhibitors: inhibitors of human LYPLA1; 320,000 compounds, 0.16% hits; recombinant LYPLA1, FP-Rh probe fluorescence polarization; AID 2174; inhibition, % at 5.9 µM; O75608;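 active means inhibition above the mean of all tested compounds plus 3 SD, set per campaign, cut at about 14% in these data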;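 further: inhibitors block serine hydrolase probe labeling of LYPLA1 so polarization falls; 0% = enzyme with DMSO and 100% = wells lacking LYPLA1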
Starred values were filed as active, the others as inactive; · = no result given.

SMILES	PME-1 primary	PP1 counter	LYPLA2 inh	Fam108B counter	PP5 inh	LYPLA1 counter
COc1ccccc1N1CCN(C(=O)CSc2ncccc2-c2nc3ccccc3[nH]2)CC1	-9.4	-0.3	-5.8	-3.1	5.1	-0.4
COc1ccc(C(C[N+](=O)[O-])c2c(-c3ccccc3)cc3ccccn23)c(OC)c1 (stereo unspecified)	1.0	16.8*	-0.8	-0.9	-2.5	-1.1
CCOC(=O)C(CC)n1cnc2c(nnn2-c2ccc(F)cc2)c1=O (stereo unspecified)	-4.6	-2.9	0.2	2.2	0.9	1.0
CC1(C)Cc2c(C#N)c(N3CCN(C(=O)c4ccccc4)CC3)nc(-c3ccco3)c2CS1	0.1	15.5*	-10.2	-0.7	1.4	-7.0
N#Cc1c(N)sc(=S)c2c1CCN(Cc1ccccc1)C2	31.5*	19.8*	26.6*	26.9*	2.4	17.7*
COc1ccc(CN2C(=O)c3cccnc3C2Nc2ccc(C)cc2)cc1 (stereo unspecified)	-0.9	9.4	-0.9	-5.0	-1.1	0.9
COc1cc(/C=N/NC(=O)/C(=C\c2ccc3c(c2)OCO3)NC(=O)c2ccccc2)ccc1O	10.9	-1.0	1.6	6.1	-1.0	-0.2
O=C(NNC(=O)c1cc2cc(Br)ccc2oc1=O)c1ccc(O)cc1O	34.3*	4.2	-3.7	1.1	-5.4	-4.2
C/C(N)=C(/C#N)C(=O)CSc1nnc(Nc2cccc(C)c2C)s1	-2.3	2.2	-0.8	-0.3	5.6	-1.6
COc1ccccc1N1CCN(C(=O)CSc2nc3ccccc3[nH]2)CC1	4.9	17.1*	1.9	3.4	4.4	-3.0
CC(=O)Oc1ccc2c(C)cc(=O)oc2c1	0.1	0.6	3.1	-0.3	2.2	1.4
C[C@H](NC(=O)c1nc[nH]c1C(=O)N[C@@H](Cc1ccccc1)C(=O)OC(C)(C)C)C(=O)OCc1ccccc1	-10.2	10.7	-14.3	-6.1	6.0	-9.3
O=[N+]([O-])c1ccc(C2Nc3cccc4cccc(c34)N2)cc1	28.8*	2.3	-8.5	13.4	3.0	-6.5
Clc1ccc(-c2nnc(C3CC3)o2)cc1	2.0	-2.8	9.5	1.2	3.1	4.7
CC(C)[C@H](NC(=O)c1ccc(Br)cc1)C(=O)NC1CCCCC1	-2.6	-1.3	-1.9	·	-1.6	-1.2
COc1cccc2c(=O)c3c([nH]c12)OC(C)(C)C3	-2.9	-1.3	-10.9	2.8	3.4	2.8
CCOC(=O)c1cc(-c2ccc(N3CCOCC3)cc2)nn1-c1ccc(F)cc1F	-2.7	16.7*	11.6	-2.5	3.2	1.8
CC(=O)Oc1ccc(C(=O)Nc2cccc(C(=O)c3cccc(NC(=O)c4ccc(OC(C)=O)cc4)c3)c2)cc1	-33.2	15.4*	-16.1	-25.4	0.5	-14.4
COc1ccc2c(c1)c(=O)oc1cc(OCC(=O)N3CCCC(C)C3)ccc12 (stereo unspecified)	-3.7	15.5*	3.2	-3.6	1.8	-4.2
C=CCn1c(O)c(N=Nc2ccccc2O)c2ccccc21	33.6*	6.7	8.0	·	6.4	-2.6
C=CCn1c(COc2ccccc2-c2ccccc2)nnc1SCC(=O)NC(=O)NCc1ccco1	1.6	16.1*	-2.8	0.4	4.6	-4.3
O=C1NC(=Nc2ccc(O)cc2)S/C1=C\C=C\c1ccco1	16.8	15.6*	-4.2	16.6	0.4	-3.8
Cc1ccc(NC(=O)CN2C(=O)S/C(=C/c3ccncc3)C2=O)cc1	0.7	1.7	8.3	4.0	0.8	1.9
COc1ccc(O)c(/C=N/NC(=O)c2ccc(CSc3nc(C)cc(C)n3)cc2)c1	17.7	8.1	1.5	8.0	1.3	0.4
Cc1noc(/C=C/c2ccco2)c1S(=O)(=O)N1CCC(C(=O)N2c3ccccc3CC2C)CC1 (stereo unspecified)	-11.3	17.4*	-6.2	-6.2	0.3	-6.5
SMILES	PME-1 primary	PP1 counter	LYPLA2 inh	Fam108B counter	PP5 inh	LYPLA1 counter
COc1ccc(-c2csc3nc(-c4ccc(C)cc4)oc(=O)c23)cc1OC	10.1	6.3	2.9	-0.8	0.5	-3.8
CC(C)c1ccccc1NC(=O)COc1ccc2c(=O)c(Oc3ccc4ccccc4c3)coc2c1	-18.1	18.4*	-17.1	-14.8	4.4	-8.6
Cc1c(C(N)=O)sc2ncn(CC(=O)N(C)C3CCCCC3)c(=O)c12	-4.3	8.7	9.7	-0.7	0.3	-0.7
FC(F)(F)c1ccc(C2[C@H]3CN(Cc4cccnc4)[C@H](c4ccccc4)C34CC2(c2ccccc2)C4)cc1 (stereo partly specified)	-10.7	16.3*	2.0	-2.1	3.2	1.5
O=C(CN1CCN(c2nc(-c3ccc(Cl)cc3)cs2)CC1)NCc1ccco1	0.2	15.6*	9.8	1.7	6.3	-1.9
CC1=NC(=O)C(N=Nc2cccc(O)c2)N1c1ccccc1 (stereo unspecified)	30.4*	-3.0	-3.8	4.1	4.5	-5.3
CCN(CC)S(=O)(=O)c1ccc(N2CCOCC2)c(NC(=O)C2CC2)c1	-2.4	-8.3	9.4	1.5	-1.2	1.9
Cc1cc(C)n(CCNC(=O)c2cc(COc3ccc4ncccc4c3)on2)n1	-2.0	-3.0	4.7	-2.0	-1.5	0.4
O=S1(=O)CCOC[C@H](c2ccccc2)N1Cc1cccc(Cl)c1	0.6	3.9	4.0	6.8	3.6	1.7
O=C(CSc1nnc(NC(=O)c2c(F)cccc2Cl)s1)Nc1ccccc1F	0.9	1.7	-0.2	-5.0	0.9	-4.7
COc1ccccc1NC(=O)CCCCCN1C(=O)c2cccc([N+](=O)[O-])c2C1=O	-0.3	-1.8	-2.6	0.0	1.1	-2.0
CCCn1c(N)c(C(=O)CN(C)CC(=O)Nc2ccccc2CC)c(=O)[nH]c1=O	33.0*	2.0	1.5	·	0.3	4.5
Cn1c(=O)c2c(SCC(=O)NCc3ccco3)nc(-c3ccccc3Cl)nc2n(C)c1=O	-10.7	17.0*	-10.1	-14.3	0.9	-2.0
O=C(COC(=O)c1ccccc1Cc1ccccc1)Nc1ccc(SC(F)F)cc1	-76.3	16.1*	-69.2	-47.6	5.5	-41.5
Cc1sc2ncnc(OCC(=O)N3CCN(S(=O)(=O)c4ccc(Cl)cc4)CC3)c2c1C	40.3*	-1.0	7.3	1.6	-1.6	-1.4
CCCCC1CCC(C(=O)NCC(c2ccco2)N2CCOCC2)CC1 (stereo unspecified)	-3.1	1.1	2.3	4.0	3.5	3.6
Cc1ccccc1OCC(=O)NNC(=S)NC(=O)c1ccco1	8.9	16.8*	8.4	-2.2	0.1	-6.8
Cc1ccc(S(=O)(=O)NC(CC(C)C)C(=O)N2CCCC2)cc1 (stereo unspecified)	4.2	2.2	6.2	2.5	1.6	3.4
